Screening data: PubChem, National Center for Advancing Translational Sciences (NCATS)
The list is not random: actives were taken first. Their share in the collection is about 12%.
BAZ2B inh = qHTS Assay for Inhibitors of BAZ2B; Bromodomain adjacent to zinc finger domain protein 2B (Homo sapiens), Q9UIF8; AlphaScreen BAZ2B-H3K14Ac peptide displacement; Potency, µM (titrated, usually from 114 µM), actives largely listed as inhibitors; 360,000 compounds, 4.4% hits; AID 504333, 2011; note: nearly all actives have a fitted effect of over 60% in size
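Complex of BAZ2B and biotin-H3K14Ac (50 nM apiece) forms over 30 min at RT, then faces library compounds up to 110 uM for another 30 min; AlphaScreen beads added, 20 min dark incubation, luminescence read.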
HP1b chromo inh = HTS for Inhibitors of HP1-beta Chromodomain Interactions with Methylated Histone Tails | 390,000 compounds, 0.56% hits | Chromobox protein homolog 1 (Homo sapiens), P83916 | AID 540317, 2011 | AlphaScreen HP1-beta / biotin-H3K9me3 peptide binding | Potency, µM (top dose mostly 114 µM), usual class: inhibitors; note: nearly all actives have a fitted effect of over 70% in size
Target sequence (P83916 whole entry, looked up): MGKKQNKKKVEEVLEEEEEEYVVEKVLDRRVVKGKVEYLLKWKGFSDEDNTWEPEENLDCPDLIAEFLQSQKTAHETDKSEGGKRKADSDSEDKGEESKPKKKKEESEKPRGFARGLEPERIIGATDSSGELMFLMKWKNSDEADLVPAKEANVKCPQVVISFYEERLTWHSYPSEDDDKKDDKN
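Compound inhibition of the preformed complex between 50 nM HP1-beta and 50 nM biotinylated H3K9me3 peptide was read by AlphaScreen. Buffer was PBS pH 7.4 with 0.01% Tween-20. Incubations ran 30 min at room temperature, with 10 ug/mL donor/acceptor beads.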
G9a block = qHTS Assay for Inhibitors of Histone Lysine Methyltransferase G9a; G9a H3K9 monomethylation, AlphaScreen, 2 h; 350,000 compounds, 8.8% hits; Histone-lysine N-methyltransferase EHMT2 (Homo sapiens), Q96KQ7; Potency, µM (top dose mostly 102 µM), usual class: inhibitors; note: nearly all actives have a fitted effect of over 75% in size
Target sequence (Q96KQ7 913-1193 limits assumed): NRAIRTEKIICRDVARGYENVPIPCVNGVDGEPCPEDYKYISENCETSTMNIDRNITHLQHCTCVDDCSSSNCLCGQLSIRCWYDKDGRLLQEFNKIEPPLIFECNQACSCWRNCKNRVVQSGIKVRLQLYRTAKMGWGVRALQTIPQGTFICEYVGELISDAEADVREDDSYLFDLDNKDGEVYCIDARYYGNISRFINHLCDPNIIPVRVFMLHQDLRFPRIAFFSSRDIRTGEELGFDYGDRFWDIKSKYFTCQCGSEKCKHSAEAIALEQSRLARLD
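Enzyme 20 nM + cpd, 15 min RT; add b-H3K9 pep 500 nM / SAM 20 uM; 2 h RT; anti-H3K9me1 Ab 0.5 ug/mL + SA donor / anti-rabbit acceptor beads 20 ug/mL each, 10 min; AlphaScreen read.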
Sfp PPTase inh = qHTS Assay for Inhibitors of Bacillus subtilis Sfp phosphopantetheinyl transferase (PPTase) | 310,000 compounds, 3.5% hits | Potency, µM, usual class: inhibitors | Biochemical Sfp PPTase activity, qHTS | 4'-phosphopantetheinyl transferase ffp (Bacillus subtilis), Q9F4F7;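 note: the enzyme is Sfp with the accession as filed and its product quenches rhodamine fluorescence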
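Compounds were incubated with enzyme (final 15 nM) for 15 min at room temperature before substrate addition started the reaction. Fluorescence at 525 nm excitation, 598 nm emission was recorded immediately and after 30 minutes.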
JMJD2A Tudor = qHTS Assay for Inhibitors of JMJD2A-Tudor Domain. AlphaScreen JMJD2A-Tudor / H3K4me3 peptide binding. 390,000 compounds, 4.4% hits. Potency, µM (highest dose often 114 µM), usual class: inhibitors. AID 504339, 2011; note: nearly all actives have a fitted effect of over 50% in size
Each line names hits and unclear results; the compound was inactive in the other large screens. Calls come from the whole dose curve; as a rule, active = well fitted curve in the direction sought with a large enough effect; inconclusive = small, poorly fitted or top-dose-only effect, or another doubt; inactive = no such curve, though single readings can be large; an effect the other way counts as inactive or inconclusive.

Cc1ccc(S(=O)(=O)N2CCOCC2)cc1NC(=O)CSc1ccc(Cl)cc1	none (no result: Sfp PPTase inh)
CCCCCC(=O)Nc1cc(S(=O)(=O)N2CCCCC2)ccc1N1CCCCC1	none (no result: BAZ2B inh, G9a block, Sfp PPTase inh)
COc1ccc(OC)c(CN2CCN(CCCc3ccccc3)C(CCO)C2)c1 (centres undefined)	none
COc1ccc(N2CCN(C(=O)CC34CC5CC(CC(C5)C3)C4)CC2)c([N+](=O)[O-])c1	BAZ2B inh 35.5µM, HP1b chromo inh inconclusive, G9a block inconclusive, Sfp PPTase inh inconclusive, JMJD2A Tudor 28.2µM
CCOC(=O)Cc1csc(NC(=O)CCC(=O)O)n1	none (no result: G9a block)
CCC(CO)Oc1cc(NC(=O)c2ccc(N)cc2)c2ncn(C(C)C)c2c1 (centres undefined)	none (no result: BAZ2B inh, G9a block, Sfp PPTase inh)
COc1cccc(OC)c1OCCCOc1ccc(C)cc1Br	Sfp PPTase inh inconclusive
CCOC(=O)c1ccc2c(c1)nc(SC/C(O)=C(\C#N)c1nc3ccccc3[nH]1)n2CC	G9a block 50µM
CCOC(=O)CC(NC(=O)N1CCC(CN2CCC(C)CC2)CC1)c1ccccc1 (centres undefined)	none (no result: Sfp PPTase inh)
CN(C)CCNC(=O)COc1ccc(Cl)cc1Cl	G9a block 50.1µM, JMJD2A Tudor inconclusive
O=C(Nc1ccc(F)cc1)c1nc[nH]c1C(=O)Nc1ccccc1[N+](=O)[O-]	none
COc1ccc(-c2cnc(-c3cccnc3)o2)cc1	none (no result: BAZ2B inh, HP1b chromo inh, G9a block, JMJD2A Tudor)
CCOc1ccccc1-c1nnc(SCC(=O)NC2CC3CCC2C3)n1CC (centres undefined)	G9a block 45µM
CCCCn1nc(C(=O)N[C@@H](CCSC)c2nc3ccccc3[nH]2)c2ccccc2c1=O	G9a block inconclusive
O=C(NCC(=O)N1CCCCCCC1)c1cccc([N+](=O)[O-])c1	G9a block 1.3µM (no result: Sfp PPTase inh)
Nc1ccc2nc(SCC(=O)c3ccccc3)sc2c1	BAZ2B inh inconclusive, G9a block 45µM
O=C(CSc1ncccn1)NC(=O)NCc1ccco1	none (no result: BAZ2B inh)
O=C(O)CCC(=O)NNc1nc(-c2ccccc2)c2cc(Cl)ccc2n1	none
COc1ccc(/C=C/C(=O)NC(=S)Nc2ccc(S(=O)(=O)Nc3ccc(OC)nn3)cc2)cc1	G9a block inconclusive
CC1CCCCC1NC(=O)COC(=O)c1c2c(nc3ccccc13)/C(=C\c1ccco1)CC2 (centres undefined)	HP1b chromo inh inconclusive, JMJD2A Tudor 45µM (no result: BAZ2B inh, G9a block, Sfp PPTase inh)
CCOC(=O)c1c(-c2ccc(C)cc2)csc1NC(=O)CCN1CCOCC1	BAZ2B inh 32µM, HP1b chromo inh inconclusive, G9a block 10µM, Sfp PPTase inh inconclusive, JMJD2A Tudor 6.3µM
O=C(O)c1cc(N2CCCCC2)nc2ccccc12	none (no result: BAZ2B inh, G9a block, Sfp PPTase inh)
COc1ccc(Cc2n[nH]c(=S)n(N)c2=O)cc1	G9a block inconclusive, Sfp PPTase inh 56µM
c1ccc(OCc2nn3c(Cn4nnc5ccccc54)nnc3s2)cc1	HP1b chromo inh inconclusive, G9a block 2.82µM, Sfp PPTase inh 12.6µM, JMJD2A Tudor inconclusive
S=C1NC2=C(CCCC2=C2SCCCS2)C(c2ccccc2)N1 (centres undefined)	BAZ2B inh inconclusive, G9a block 0.79µM
O=c1ccc(-c2ccc(S(=O)(=O)NCC3CCN(Cc4cccc(F)c4)CC3)s2)n[nH]1	BAZ2B inh inconclusive (no result: G9a block)
CCS(=O)(=O)C1=NSC2=NC(=O)/C(=C\c3ccc(OS(=O)(=O)c4ccccc4)c(OC)c3)C(=N)N21	BAZ2B inh 50µM, G9a block 40µM, JMJD2A Tudor 56µM
Cc1cccc(N2C(S)=C(C#N)C(=O)NC2c2ccco2)c1 (centres undefined)	none (no result: G9a block)
Cc1cccc(-c2nc(CN3CCCC(C(=O)N4CCN(c5cc(Cl)ccc5C)CC4)C3)c(C)o2)c1 (centres undefined)	BAZ2B inh inconclusive, G9a block 14µM (no result: Sfp PPTase inh)
O=C(Nc1cccnc1)c1cc2c(ccc3ccccc32)o1	BAZ2B inh 79µM, G9a block inconclusive, JMJD2A Tudor 56µM
CCOc1cccc(/C=N/NC(=S)Nc2ccccc2[N+](=O)[O-])c1O	BAZ2B inh 11µM, JMJD2A Tudor inconclusive
CC(C)(C)C(=O)C(Cl)C(=O)Nc1ccccc1 (centres undefined)	G9a block inconclusive, Sfp PPTase inh 44.7µM
O=C(Nc1cccc(C(F)(F)F)c1)c1ccccc1NC(=O)C1CCCCC1	none
O=C(CN1C2CCC1CC(NC(=O)NC1CCCCC1)C2)NC1CC1 (centres undefined)	G9a block 70.8µM
COc1cc(-c2cc(C(=O)Nc3ccc(O)cc3)c3ccccc3n2)cc(OC)c1OC	G9a block 14µM, Sfp PPTase inh 22µM
CC(=O)Nc1ccc(S(=O)(=O)/N=C2/NC(=O)/C(=C\c3ccco3)S2)cc1	BAZ2B inh inconclusive, G9a block 22µM
Cc1ccnc(NC(=O)Cc2ccc(-c3ccccc3)cc2)c1	none
O=C(c1cnc(Cl)c(Cl)c1)N1CCN(S(=O)(=O)c2ccc3ccccc3c2)CC1	none (no result: Sfp PPTase inh)
O=C(Cc1c(F)cccc1Cl)Nc1cc(S(=O)(=O)N2CCOCC2)ccc1N1CCOCC1	G9a block 50.1µM (no result: Sfp PPTase inh)
COc1ccc(S(=O)(=O)NC(C)C(=O)Nc2ccc3c(c2)OCO3)cc1OC (centres undefined)	none
FC(F)(F)c1cccc(-n2c(Cn3nnc4ccccc43)n[nH]c2=S)c1	Sfp PPTase inh 89.1µM (no result: G9a block)
O=C(C1CCN(Cc2ccc(Cl)cc2)CC1)N1CCN(C(c2ccccc2)c2ccccc2)CC1	BAZ2B inh 79.4µM, HP1b chromo inh inconclusive, G9a block 20µM, Sfp PPTase inh 44.7µM, JMJD2A Tudor inconclusive
Cc1ccc(/C=C/C(=O)N2CCN(c3ccc(F)cc3)CC2)o1	BAZ2B inh inconclusive, G9a block inconclusive
Cc1cc(/C=C2/NC(=O)NC2=O)c(C)n1-c1ccccn1	HP1b chromo inh inconclusive
CCOC(=O)c1cc(S(=O)(=O)N2CCN(c3ccccc3)CC2)[nH]n1	G9a block inconclusive (no result: Sfp PPTase inh)
COc1ccc(OC)c(NC(=O)c2ccc(S(=O)(=O)N3CCN(C)CC3)cc2)c1	G9a block inconclusive
C#CCOCCOCCOCCNc1nc(N2CCN(C(=O)[C@H](CCCCN)n3cc(CN)nn3)CC2)nc(N2CCN(C(=O)[C@H](CCCCN)n3cc([C@@H](N)[C@H](C)CC)nn3)CC2)n1	none (no result: BAZ2B inh, G9a block, Sfp PPTase inh)
Cn1c2c(c(=O)n(C)c1=O)C(CC(=O)Nc1ccccc1)C(=O)N2 (centres undefined)	none
CNC(=O)/C(C#N)=C/c1cccc(Oc2ccccc2)c1	none
Cc1ccc(-c2nnn(CC(=O)N(CC(=O)NC3CCCCC3)c3ccccc3F)n2)o1	BAZ2B inh inconclusive, G9a block 35.5µM
CC(C)(C)NC(=O)CN(C(=O)C(=O)Nc1ccc2c(c1)OCCO2)N1CCOCC1	none
CCOc1ccc(CCNC(=O)c2ccc(-n3c(C)cc4c3CCCC4)cc2)cc1OCC	none (no result: Sfp PPTase inh)
C/C(=N/N1CCN(c2ccccn2)CC1)c1ccc([N+](=O)[O-])cc1	G9a block inconclusive
Cc1c(-c2ccc(F)cc2)nc(N)c(C#N)c1-c1ccco1	G9a block inconclusive
COc1ccc2c(c1)O/C(=C\c1sccc1C)C2=O	Sfp PPTase inh 45µM
COc1ccc(N2CCN(C3CCCCC3NS(=O)(=O)c3ccc(Cl)cc3)CC2)cc1 (centres undefined)	BAZ2B inh 10µM, JMJD2A Tudor inconclusive (no result: G9a block)
CCn1c(SCC(=O)NCCOC)nc2sc(C)c(C)c2c1=O	Sfp PPTase inh 45µM (no result: HP1b chromo inh, JMJD2A Tudor)
